Assay [1] is described as follows: ATG_EGR_CIS: Attagene CIS-FACTORIAL HepG2 Assay for human Early Growth Response 1 (EGR1) (AID 2282938). The settings on record: HepG2 Attagene CIS-FACTORIAL EGR reporter mRNA; actives raise or lower the signal. Put shortly:
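HepG2 cells transiently transfected with cis-element-driven multiplexed reporter units, dosed for 24 h. EGR1-element reporter mRNA quantified by RT-PCR, 6-FAM labelling, HpaI digestion and capillary electrophoresis; bidirectional fit versus DMSO.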

Assay [2] is described as follows: ATG_M_19_CIS: Attagene CIS-FACTORIAL HepG2 Assay for M19 Transcription Factor (Internal Marker) (AID 2282939). To be noted: HepG2 Attagene CIS-FACTORIAL M19 internal marker reporter; actives raise or lower the signal. In outline:
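Internal marker readout, fitted in both directions against DMSO, from HepG2 cells carrying transfected cis-element reporter constructs; RT-PCR and capillary electrophoresis of reporter mRNA after 24 h exposure.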

Assay [3] in a line: ATG_ERE_CIS: Attagene CIS-FACTORIAL HepG2 Assay for Estrogen Response Element (ERE) (AID 2282940). The settings on record: HepG2 ERE cis-reporter, Attagene RNA transcript; actives raise or lower the signal. In outline:
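After 24 h compound treatment, RNA from transfected HepG2 cells was reverse-transcribed, reporter cDNA PCR-amplified, FAM-labelled, HpaI-cut and resolved by capillary electrophoresis. ERE-driven cis reporter transcripts reflect endogenous factors; gain or loss scored against DMSO.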

Assay [4] in a line: ATG_Ets_CIS: Attagene CIS-FACTORIAL HepG2 Assay for human Erythroblast Transformation Specific (ETS) (AID 2282941). The settings on record: HepG2 ETS cis-reporter transcription, actives raise or lower the signal. In outline: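 Human HepG2 hepatoma cells were transiently transfected with promoter-driven reporter constructs and treated for 24 hours. Reporter transcripts were quantified by RT-PCR with fluorescent primer extension; bidirectional curve fitting used DMSO as reference.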

The target in assay [5] is Hepatocyte nuclear factor 3-beta (Homo sapiens) (UniProt Q9Y261). As to the kind of experiment: ATG_FoxA2_CIS: Attagene CIS-FACTORIAL HepG2 Assay for human Forkhead box A2 (FOXA2) (AID 2282942). The settings on record: HepG2 cis-reporter transcription factor activity, 24 h; actives raise or lower the signal. Put shortly:
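HepG2 transiently transfected with a multiplexed cis-promoter reporter library read endogenous FOXA2 activity. After 24 h compound exposure, reporter mRNA was quantified by RT-PCR, HpaI digestion and capillary electrophoresis. Bidirectional fit against DMSO.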

Assay [6] in a line: ATG_FoxO_CIS: Attagene CIS-FACTORIAL HepG2 Assay for human Forkhead box O (FoxO) (AID 2282943). The settings on record: HepG2 Attagene cis-reporter, FoxO element, mRNA; actives raise or lower the signal. In outline: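 HepG2, transient MRTU transfection (cis element, endogenous TFs). Dose 24 h. TriZol RNA → oligo(dT) RT → PCR → 6-FAM primer extension → HpaI cut → CE. Gain/loss vs DMSO.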

Assay [7] is described as follows: ATG_GATA_CIS: Attagene CIS-FACTORIAL HepG2 Assay for human GATA Binding Protein (AID 2282944). The settings on record: HepG2 GATA cis-element reporter, Attagene multiplex mRNA; actives raise or lower the signal. In outline: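 Reporter transcripts from a GATA cis-regulated unit, among multiplexed reporters in transfected HepG2 cells, were measured by RT-PCR with capillary electrophoresis after 24 h dosing. Induction or loss scored relative to DMSO.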

Assay [8] in a line: ATG_GLI_CIS: Attagene CIS-FACTORIAL HepG2 Assay for human Zinc Finger Protein GLI1 (AID 2282945). To be noted: HepG2, Attagene cis-factorial reporter mRNA, GLI element; actives raise or lower the signal. In outline:
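Bidirectional curve fits relative to DMSO, using reporter mRNA levels from RT-PCR plus capillary electrophoresis. Cells were HepG2 transiently carrying cis-regulated reporter constructs, harvested 24 h after dosing.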

The target of assay [9] is Bile acid receptor (Homo sapiens) (UniProt Q96RI1). As to the kind of experiment: ATG_IR1_CIS: Attagene CIS-FACTORIAL HepG2 Assay for human Nuclear Receptor Subfamily 1 Group H Member 4 (NR1H4), IR1 submotif (AID 2282946). The settings on record: IR1 reporter transcription, actives raise or lower the signal. In outline: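 Cells (human HepG2) carry transiently transfected cis-promoter reporter transcription units. Compounds are incubated 24 h, total RNA is reverse-transcribed and amplified, and labelled fragments are resolved by capillary electrophoresis. Curves use DMSO as baseline.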
Chain of Bile acid receptor (Homo sapiens) (Q96RI1 whole entry, looked up, the tested form may be a part): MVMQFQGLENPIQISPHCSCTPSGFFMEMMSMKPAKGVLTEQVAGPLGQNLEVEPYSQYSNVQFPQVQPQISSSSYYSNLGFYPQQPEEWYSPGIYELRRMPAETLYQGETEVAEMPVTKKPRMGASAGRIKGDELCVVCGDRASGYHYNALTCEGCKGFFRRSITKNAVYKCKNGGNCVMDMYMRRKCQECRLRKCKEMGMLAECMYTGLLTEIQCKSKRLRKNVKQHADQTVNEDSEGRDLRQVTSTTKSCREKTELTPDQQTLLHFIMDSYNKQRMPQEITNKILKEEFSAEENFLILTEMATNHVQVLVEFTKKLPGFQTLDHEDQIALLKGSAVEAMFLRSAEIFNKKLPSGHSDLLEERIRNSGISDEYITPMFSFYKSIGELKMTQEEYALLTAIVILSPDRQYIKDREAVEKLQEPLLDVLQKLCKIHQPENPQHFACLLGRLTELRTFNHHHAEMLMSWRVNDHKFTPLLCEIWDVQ

Assay [10] in a line: ATG_GRE_CIS: Attagene CIS-FACTORIAL HepG2 Assay for human Glucocorticoid Response Elements (GRE) (AID 2282947). The settings on record: HepG2 GRE cis-reporter, Attagene multiplex mRNA; actives raise or lower the signal. In outline: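 Transient MRTU transfection of human HepG2 liver cells; cis-regulated reporters report endogenous factors. 24 h dosing → RNA isolation → RT-PCR → 6-FAM primer extension → HpaI cut → CE fragment analysis. Bidirectional fit, DMSO negative control.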

Some compounds were tested as several samples or in several runs, with calls that do not always agree. Active and inactive are the calls of the source. Rule for the calls: active = hit-call score of the fitted dose curve at least 0.9, where 1 is the maximum; inactive = score below 0.9.

Chain of Hepatocyte nuclear factor 3-beta (Homo sapiens) (Q9Y261 whole entry, looked up): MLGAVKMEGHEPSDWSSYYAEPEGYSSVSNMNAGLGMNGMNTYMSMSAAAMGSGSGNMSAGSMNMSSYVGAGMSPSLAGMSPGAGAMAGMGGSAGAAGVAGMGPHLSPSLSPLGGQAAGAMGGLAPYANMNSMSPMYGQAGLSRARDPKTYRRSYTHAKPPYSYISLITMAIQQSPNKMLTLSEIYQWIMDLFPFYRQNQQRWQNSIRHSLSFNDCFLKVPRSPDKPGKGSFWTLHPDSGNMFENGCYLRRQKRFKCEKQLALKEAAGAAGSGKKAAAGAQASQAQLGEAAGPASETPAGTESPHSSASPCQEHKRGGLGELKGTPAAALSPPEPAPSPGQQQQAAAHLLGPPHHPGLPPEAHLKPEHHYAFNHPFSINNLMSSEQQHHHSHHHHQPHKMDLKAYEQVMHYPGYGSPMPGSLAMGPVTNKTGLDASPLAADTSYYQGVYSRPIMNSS

Regarding `Nc1cccc(Cl)c1`, the compound was classed as inactive in assay [1], in [2], in assay [3], in [4], in assay [5] and in [6]. In addition, the call in assay [7], in [8] and in assay [9] was inactive.
In the case of `CN(C)P(=O)(N(C)C)N(C)C`, the result in assay [1], in assay [2], in assay [3], in [4], in assay [5] and in [6] was inactive. In addition, the compound was classed as inactive in assay [7], in [8] and in assay [9].
For orientation: AC50 means the concentration giving half of the maximal activity seen. On to `COP(=S)(OC)Oc1ccc(Sc2ccc(OP(=S)(OC)OC)cc2)cc1`, for which, in assay [1], the AC50 was 29.8 µM (active). In addition, the outcome in [2], in assay [3], in assay [4], in assay [5], in assay [6] and in assay [7] was inactive. Moreover, the call in assay [8] was inactive.
As to `CCC(=O)c1ccccc1`, the result in assay [1], in assay [2], in assay [3], in assay [4], in assay [5] and in assay [6] was inactive. The outcome in assay [7], in assay [8] and in assay [9] was inactive.
For the compound `Nc1cccc2ccccc12`, the call in assay [1], in [2], in assay [3], in assay [4], in [5] and in [6] was inactive. Besides, the outcome in assay [7] and in [8] was inactive.
Consider `CC(=O)[O][Hg][c]1ccccc1`, for which the AC50 in assay [1] is 4.73 µM (active); in [10], 3.71 µM (active). In addition, the outcome in assay [2], in [3], in assay [4], in assay [5], in [6] and in assay [7] was inactive. Besides, the call in [8] and in [9] was inactive.
As to `CCOC(=O)CP(=O)(OCC)OCC`, the compound was classed as inactive in assay [1], in [2], in [3], in assay [4], in assay [5] and in assay [6]. For the same compound, the outcome in assay [7], in assay [8] and in assay [9] was inactive.
As for `CCN1CCC2(CC1)COc1cc3c(cc12)N(C(=O)c1ccc(-c2ccc(-c4nnc(C)o4)cc2C)cc1)CC3`, the compound was called inactive in assay [1], in [2], in [3], in assay [4], in assay [5] and in assay [6]. Further, the result in [7], in [8] and in assay [9] was inactive.
As for `O=C1C2(Cl)C3(Cl)C4(Cl)C(Cl)(Cl)C5(Cl)C3(Cl)C1(Cl)C5(Cl)C24Cl` (stereo not given), the AC50 was 8.48 µM (active) in assay [1]; 20.3 µM (active) in assay [4]; 3.57 µM (active) in assay [8]; 7.38 µM (active) in assay [9]; 5.27 µM (active) in assay [10]. Besides, the compound was called inactive in [1], in [2], in assay [4], in assay [5], in [6] and in [8]. Also, the outcome in assay [9] and in assay [10] was inactive.
Take `COc1cc(-c2ccc(N)c(OC)c2)ccc1N`: the AC50 in assay [1] is 27.9 µM (active); in assay [4], 100 µM (active). Further, the compound was called inactive in [1], in assay [2], in assay [4], in assay [5], in [6] and in assay [7]. Moreover, in assay [8], the result was inactive.
On to `CCCCCCCCCl`, for which the call in [1], in assay [2], in assay [3], in assay [4], in assay [5] and in [6] was inactive. In addition, the outcome in assay [7], in assay [8], in assay [9] and in assay [10] was inactive.
As for `COC[C@H](C)N(C(=O)CCl)c1c(C)csc1C`, the compound was called inactive in assay [1], in assay [2], in [3], in [4], in assay [5] and in [6]. Moreover, the outcome in [7], in assay [8], in assay [9] and in assay [10] was inactive.
Turning to `C1CCC(NC2CCCCC2)CC1`, the compound was classed as inactive in assay [1], in assay [2], in assay [4], in assay [5], in assay [6] and in assay [7]. Moreover, the compound was classed as inactive in [8] and in assay [10]. Further, the AC50 in [3] was 28.8 µM (active).
As for `CCNc1nc(NC(C)(C)C)nc(SC)n1`, the outcome in assay [1], in assay [2], in [3], in assay [4], in assay [5] and in assay [6] was inactive. Besides, the result in assay [7], in [8], in [9] and in assay [10] was inactive.
`ClC1(Cl)C2(Cl)C3(Cl)C4(Cl)C(Cl)(Cl)C5(Cl)C3(Cl)C1(Cl)C5(Cl)C24Cl` (stereo not given): the call in assay [1], in assay [2], in [3], in assay [4], in [5] and in assay [6] was inactive. In addition, the result in assay [7], in assay [8], in assay [9] and in assay [10] was inactive.
As for `Oc1c(I)cc(I)cc1I`, the AC50 was 71.1 µM (active) in assay [1], 100 µM (active) in assay [6] and 149 µM (active) in [8]. In addition, the compound was called inactive in assay [2], in assay [3], in [4], in assay [5], in assay [7] and in assay [9]. In addition, the call in assay [10] was inactive.
Take `CC(=O)OC(c1ccccc1)C(Cl)(Cl)Cl` (stereo not given): the result in assay [1], in assay [2], in [4], in assay [5], in assay [6] and in assay [7] was inactive. Also, the result in [8], in assay [9] and in [10] was inactive. Moreover, the AC50 in assay [3] was 73.8 µM (active).
`ClC1=C(Cl)[C@]2(Cl)[C@H]3[C@H]([C@H]4C=C[C@H]3C4)[C@@]1(Cl)C2(Cl)Cl`: the result in [1], in assay [2], in [4], in [5], in assay [6] and in assay [7] was inactive. For the same compound, the compound was classed as inactive in assay [8] and in assay [10]. Besides, in assay [3], the concentration at half-maximal activity (AC50) was 9.92 µM (active).
For `CCC(=O)C(CC(C)N(C)C)(c1ccccc1)c1ccccc1` (stereo not given), the compound was classed as inactive in assay [1], in [2], in [3], in assay [4], in assay [5] and in [6]. Also, the compound was classed as inactive in [7], in assay [8], in assay [9] and in assay [10].
As to `CCc1ccccc1C`, the compound was called inactive in [1], in assay [2], in [3], in [4], in assay [5] and in assay [6]. The compound was classed as inactive in assay [7], in assay [8], in assay [9] and in [10].
Turning to `CC(C)(OO)c1ccccc1`, the call in [1], in assay [2], in assay [3], in assay [4], in [5] and in [6] was inactive. The outcome in [7], in assay [8], in assay [9] and in [10] was inactive.
With `O=S(=O)(c1ccc(Cl)cc1)c1ccc(Cl)cc1`, the outcome in assay [1], in assay [2], in assay [3], in assay [4], in assay [5] and in [6] was inactive. For the same compound, the compound was called inactive in assay [7], in assay [8] and in assay [10].
`CC(C)(c1ccccc1)c1ccc(O)c(C(C)(C)c2ccccc2)c1`: the AC50 was 9.29 µM (active) in assay [1], 5.86 µM (active) in assay [3], 15.2 µM (active) in [6] and 2.78 µM (active) in [9]. For the same compound, the call in [2], in assay [4], in assay [5], in [7], in assay [8] and in assay [10] was inactive.
With `Nc1ncc([N+](=O)[O-])s1`, the call in assay [1], in [2], in assay [3], in assay [4], in assay [5] and in assay [6] was inactive. Moreover, the outcome in [7], in [8], in [9] and in assay [10] was inactive.
In the case of `Fc1ccc(C2(Cn3cncn3)OC2c2ccccc2Cl)cc1` (stereo not given), the compound was called inactive in assay [1], in assay [2], in assay [3], in assay [4], in assay [5] and in [6]. Moreover, the compound was called inactive in assay [7], in assay [8], in assay [9] and in assay [10].

The record behind these values is PubChem BioAssay (EPA / NIEHS).
